The results in this text go back to PMC4336329 (PLoS ONE, 2015).

The whole screen tested about 310,000 compounds, of which about 14,000 (4.5%) showed an effect of 50% or more. Effects have a minus sign here. The sample holds strong results, similar compounds and a random draw of the others, so the mix is not that of the screen.
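Also: peak tail current of the secondary pulse compared with the same well before compound.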

The target in the assay is human ether-à-go-go-related gene (hERG) potassium channel (human, UniProt Q12809). Briefly: primary screen, population patch clamp on CHO cells stably expressing hERG; higher = less effect of the substance.
human ether-à-go-go-related gene (hERG) potassium channel, sequence (Q12809 whole entry, looked up): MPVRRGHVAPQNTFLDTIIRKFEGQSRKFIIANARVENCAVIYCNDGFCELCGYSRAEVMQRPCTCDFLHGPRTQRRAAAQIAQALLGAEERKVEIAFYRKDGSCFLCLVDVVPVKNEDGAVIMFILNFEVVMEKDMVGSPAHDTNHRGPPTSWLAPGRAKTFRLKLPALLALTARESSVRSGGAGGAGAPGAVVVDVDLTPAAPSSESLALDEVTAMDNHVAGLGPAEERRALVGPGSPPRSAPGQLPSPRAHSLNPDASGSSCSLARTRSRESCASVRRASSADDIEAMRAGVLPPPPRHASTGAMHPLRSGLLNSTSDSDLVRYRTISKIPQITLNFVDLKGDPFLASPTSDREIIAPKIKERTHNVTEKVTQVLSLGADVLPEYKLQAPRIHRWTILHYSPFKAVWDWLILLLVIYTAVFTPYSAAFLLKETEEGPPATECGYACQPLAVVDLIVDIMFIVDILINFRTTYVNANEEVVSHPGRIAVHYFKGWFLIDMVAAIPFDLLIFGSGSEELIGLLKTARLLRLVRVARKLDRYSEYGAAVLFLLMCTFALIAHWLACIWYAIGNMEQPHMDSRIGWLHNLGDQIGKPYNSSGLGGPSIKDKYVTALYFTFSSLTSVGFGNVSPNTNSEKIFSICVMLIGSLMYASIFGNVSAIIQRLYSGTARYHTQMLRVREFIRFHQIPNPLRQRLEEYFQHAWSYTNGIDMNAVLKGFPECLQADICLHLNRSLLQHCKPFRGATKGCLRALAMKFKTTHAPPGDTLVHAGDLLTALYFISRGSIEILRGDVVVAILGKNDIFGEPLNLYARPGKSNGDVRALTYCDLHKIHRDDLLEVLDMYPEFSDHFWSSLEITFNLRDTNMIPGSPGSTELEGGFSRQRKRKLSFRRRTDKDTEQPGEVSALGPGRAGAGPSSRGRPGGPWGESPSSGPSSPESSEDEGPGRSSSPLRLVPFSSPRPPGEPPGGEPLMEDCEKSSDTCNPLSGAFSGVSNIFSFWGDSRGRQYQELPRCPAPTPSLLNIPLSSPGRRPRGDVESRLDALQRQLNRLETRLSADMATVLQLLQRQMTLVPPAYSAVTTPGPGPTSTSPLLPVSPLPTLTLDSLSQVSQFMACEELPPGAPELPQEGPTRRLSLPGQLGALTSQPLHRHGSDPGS
Take `O=C(CSC(=S)N1CCCC1)c1ccccc1`: the “hERG current change (%, negative = inhibition) at 10uM” value is reported as 4.99%.

For the molecule `CS(=O)(=O)Nc1cccc(C(=O)OCCCOc2ccc(F)cc2)c1`, the “hERG current change (%, negative = inhibition) at 10uM” value is given as -54.5%.

In the case of `CCCC(C)C(=O)Nc1ccccc1C(=O)OCC` (centres unmarked), the “hERG current change (%, negative = inhibition) at 10uM” value is given as -4.39%.

On to `CCn1c(=O)cc(SCC(=O)N2CCN(c3ccccc3OC)CC2)c2ccccc21`, for which the “hERG current change (%, negative = inhibition) at 10uM” value is on record as -52%.

For `CCC(c1nnnn1Cc1ccc(OC)cc1)N1CCN(C(=O)c2ccco2)CC1.Cl` (centres unmarked), the “hERG current change (%, negative = inhibition) at 10uM” value is given as -55.5%.

As for `COc1ccc(CCC(=O)Nc2nc(C)c(C(=O)N(C)C)s2)cc1`, the “hERG current change (%, negative = inhibition) at 10uM” value is -2.23%.

`CCOC(=O)c1ccccc1NC(=S)N1CC(C)CC(C)C1` (centres unmarked): the “hERG current change (%, negative = inhibition) at 10uM” value is on record as -7.45%.

Consider `CC(=O)NNC(=O)CN1C(=O)CN=C(c2ccccc2)c2cc(Br)ccc21`, for which the “hERG current change (%, negative = inhibition) at 10uM” value is 13.1%.

On to `CC1(C)Cc2c(cnn2-c2cccc(F)c2)C(NC(=O)c2csnn2)C1` (centres unmarked), for which the “hERG current change (%, negative = inhibition) at 10uM” value is -78.3%.

Regarding `Cc1ccc(C(=O)OCC(=O)NNC(=O)COc2ccc(Cl)cc2)c(O)c1`, the “hERG current change (%, negative = inhibition) at 10uM” value came to -2.08%.

For `Cc1ccc(NC(=O)c2cc([N+](=O)[O-])ccc2Cl)c(O)c1`, the “hERG current change (%, negative = inhibition) at 10uM” value is listed as -4.12%.

As for `Cc1cc(C(C)(C)C)cc(C)c1Cn1c2[n+](c3ccc(C(F)(F)F)cc31)CCCCC2.[Cl-]`, the “hERG current change (%, negative = inhibition) at 10uM” value is -55.4%.

In the case of `COc1ccc(-c2nn(-c3ccccc3)cc2C(=O)NCC2CCCO2)cc1` (centres unmarked), the “hERG current change (%, negative = inhibition) at 10uM” value was -0.557%.

As for `Cc1cccc(C(=O)N2CCN(c3ccc([N+](=O)[O-])c(NCc4ccco4)c3)CC2)c1`, the “hERG current change (%, negative = inhibition) at 10uM” value was -34%.

Regarding `O=C(O)C(=O)O.O=S(=O)(c1cccc(C(F)(F)F)c1)N(CCCN1CCOCC1)Cc1cccs1`, the “hERG current change (%, negative = inhibition) at 10uM” value is on record as -51%.

Take `COc1ccc([C@H]2/C=C\CN(S(=O)(=O)c3ccc4ccccc4c3)[C@@H](C)C(=O)N2Cc2ccc(F)cc2)cc1`: the “hERG current change (%, negative = inhibition) at 10uM” value is on record as 6.43%.

Turning to `Cc1cc(C)nc(SCc2ccc(C(=O)N/N=C/c3ccc(C(=O)O)cc3)cc2)n1`, the “hERG current change (%, negative = inhibition) at 10uM” value was 28.6%.

On to `CCCCOC(=O)Cn1c2ccc(OC)cc2c2nc3ccccc3nc21`, for which the “hERG current change (%, negative = inhibition) at 10uM” value turned out to be -6.29%.

In the case of `Cc1ccccc1N1CCN(S(=O)(=O)c2ccc3ccccc3c2)CC1`, the “hERG current change (%, negative = inhibition) at 10uM” value is recorded as 9.64%.

On to `COc1ccc(N2CCN(C(=O)CSc3ncnc4c3cnn4-c3ccccc3C)CC2)cc1`, for which the “hERG current change (%, negative = inhibition) at 10uM” value is listed as 10.8%.

With `COc1cc(C(=O)OCc2ccc([N+](=O)[O-])cc2)cc(OC)c1OC`, the “hERG current change (%, negative = inhibition) at 10uM” value was 2.74%.

Turning to `Cc1ccc2c(c1)C(c1ccccc1)N(C(=O)c1ccccc1[N+](=O)[O-])CC(=O)N2` (centres unmarked), the “hERG current change (%, negative = inhibition) at 10uM” value is reported as -40.5%.

Consider `COc1ccc(N2CC(C(=O)Nc3nc4ccc(F)cc4s3)CC2=O)c(OC)c1` (centres unmarked), for which the “hERG current change (%, negative = inhibition) at 10uM” value is given as -56.3%.

Consider `c1ccc(Cc2nnc(N3CCCCC3)c3ccccc23)cc1`, for which the “hERG current change (%, negative = inhibition) at 10uM” value worked out at -26.7%.

For `CCOP(=O)(OCC)c1nc(-c2ccc(Br)cc2)oc1N1CCCCC1`, the “hERG current change (%, negative = inhibition) at 10uM” value is listed as -65.3%.

Turning to `CCOc1ccc(-c2nnn(CC(=O)N3CCCC3)n2)cc1OCC`, the “hERG current change (%, negative = inhibition) at 10uM” value is 13.8%.

`CC(=O)c1cn(Cc2ccc(C#N)cc2)c2ccccc12`: the “hERG current change (%, negative = inhibition) at 10uM” value turned out to be -19.9%.

For the molecule `COc1cccc(OC)c1OCCCN1CCOCC1`, the “hERG current change (%, negative = inhibition) at 10uM” value is 4.22%.

With `CCOc1ccc(/C(O)=C2/C(=O)C(=O)N(CCCN3CCOCC3)C2c2ccc(C)cc2)cc1C` (centres unmarked), the “hERG current change (%, negative = inhibition) at 10uM” value worked out at 23.8%.

Turning to `Cc1ccc(N(CC2=NCCN2)c2cccc(O)c2)cc1.Cl`, the “hERG current change (%, negative = inhibition) at 10uM” value is recorded as -58.3%.

On to `CCCc1cc(=O)oc2cc(OC(C)C(=O)NCCCn3ccnc3)ccc12` (centres unmarked), for which the “hERG current change (%, negative = inhibition) at 10uM” value is reported as -42.1%.

For `CC(C)C(=O)Nc1ccc(N2CCN(C)CC2)c(F)c1`, the “hERG current change (%, negative = inhibition) at 10uM” value was determined as 14.2%.

Take `COc1ccc(N2CCN(CCOc3ccc4c(C)cc(=O)oc4c3)CC2)cc1`: the “hERG current change (%, negative = inhibition) at 10uM” value is on record as -26.1%.

On to `Cc1ccc(NC(=O)CSc2nnc(C3COc4ccccc4O3)o2)c(Cl)c1` (centres unmarked), for which the “hERG current change (%, negative = inhibition) at 10uM” value came to 12.5%.

As for `COc1cc([N+](=O)[O-])c(C(=O)N2CCOCC2)c([N+](=O)[O-])c1`, the “hERG current change (%, negative = inhibition) at 10uM” value amounted to 7.66%.

Consider `CC(=O)C1=C(O)C(=O)N(c2ccc(S(=O)(=O)Nc3nccs3)cc2)C1c1ccc([N+](=O)[O-])cc1` (centres unmarked), for which the “hERG current change (%, negative = inhibition) at 10uM” value is reported as 10.6%.

Regarding `O=c1c2c3c(sc2[nH]c(=S)n1Cc1ccco1)CCC3`, the “hERG current change (%, negative = inhibition) at 10uM” value was 6.17%.

For the molecule `CCN1C(=O)[C@H]2[C@@H](c3ccc(C)cc3)N3C(=O)N(c4cccc(F)c4)C(=O)[C@@]3(C)[C@H]2C1=O`, the “hERG current change (%, negative = inhibition) at 10uM” value is given as 3.13%.

In the case of `CCCn1c(=N)n(CCOc2ccc(OC)cc2)c2ccccc21`, the “hERG current change (%, negative = inhibition) at 10uM” value was -59.5%.

As for `C=CCn1c(CSc2nc3ccccc3s2)nnc1SCC(=O)NCc1ccccc1`, the “hERG current change (%, negative = inhibition) at 10uM” value was -43.9%.

For the molecule `O=C(c1ccc2c(c1)OCO2)C1CCCN(Cc2ccccn2)C1` (centres unmarked), the “hERG current change (%, negative = inhibition) at 10uM” value is -30.9%.

Consider `Cc1ccc(C(=O)c2coc3ccc(O)cc23)cc1`, for which the “hERG current change (%, negative = inhibition) at 10uM” value came to 23.2%.

Regarding `COc1ccccc1N(C)S(=O)(=O)c1ccc(C(=O)OCC(=O)NCc2cccs2)cc1`, the “hERG current change (%, negative = inhibition) at 10uM” value is given as 5.35%.

In the case of `O=C(Nc1ccc(C(F)(F)F)cc1)c1csc(-c2ccncc2)n1`, the “hERG current change (%, negative = inhibition) at 10uM” value is on record as -25.4%.

As to `Cc1ccc(NC(=O)COC(=O)CCc2c[nH]c3ccccc23)c(C)c1`, the “hERG current change (%, negative = inhibition) at 10uM” value was 9.87%.

In the case of `CC(C)c1onc(C(=O)N2CCN(C(c3ccccc3)c3ccccc3)CC2)c1[N+](=O)[O-]`, the “hERG current change (%, negative = inhibition) at 10uM” value amounted to 13.6%.

`O=C(NCc1ccncc1)/C(=C/c1cccc([N+](=O)[O-])c1)NC(=O)c1ccccc1`: the “hERG current change (%, negative = inhibition) at 10uM” value was -71%.
